Screens (PubChem)
This is a sample that favours compounds with a hit; in the whole collection about 1.4% have one here.
MbtI inh: MbtI salicylate synthase inhibitors, primary screen, biochemical, fluorescence intensity. inhibition, % (test concentration not listed). purified MbtI enzyme, fluorescence intensity read-out. 100,000 tested, 0.89% active. P9WFX0; in the data active means inhibition mostly above about 56%, no sharp cut-off; inactive means mostly below about 77%
Mtb MenB inh: M. tuberculosis MenB inhibitors, primary screen, biochemical, absorbance; 1,4-dihydroxy-2-naphthoyl-CoA synthase (Mycobacterium tuberculosis (strain ATCC 25618 / …; MenB enzyme assay, absorbance read-out; inhibition, % (no concentration beside the values); 100,000 tested, 0.43% active; AID 540299, 2011; in the data active means inhibition above about 21%, passing the limit was not always enough
Polio RdRp inh: poliovirus RdRp elongation inhibitors, primary screen, biochemical, fluorescence polarization, total intensity. Genome polyprotein (Poliovirus type 1 (strain Mahoney)), P03300. poliovirus polymerase elongation; hits give low values. % elongation, % (compound at 16.7 µg/mL). 150,000 tested, 0.66% active; in the data active means % elongation below about 90%
Target sequence (P03300 1749-2209 limits assumed): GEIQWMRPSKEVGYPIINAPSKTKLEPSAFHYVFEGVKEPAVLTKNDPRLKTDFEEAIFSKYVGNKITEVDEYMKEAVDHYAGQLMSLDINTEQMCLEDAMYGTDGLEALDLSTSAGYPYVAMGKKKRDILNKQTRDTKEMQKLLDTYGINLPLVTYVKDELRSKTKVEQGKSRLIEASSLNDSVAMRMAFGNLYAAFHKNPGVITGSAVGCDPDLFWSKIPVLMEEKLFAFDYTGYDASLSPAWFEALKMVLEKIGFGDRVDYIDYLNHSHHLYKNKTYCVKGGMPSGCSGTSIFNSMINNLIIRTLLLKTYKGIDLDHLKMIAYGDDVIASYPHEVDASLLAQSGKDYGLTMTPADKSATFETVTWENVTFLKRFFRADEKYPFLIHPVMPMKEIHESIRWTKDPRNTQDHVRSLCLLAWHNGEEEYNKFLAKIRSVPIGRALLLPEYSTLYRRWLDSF
AID504770: growth inhibition of E. coli YBA685, primary screen, V. cholerae RctB inhibitors; 130,000 tested, 0.27% active; z-score (concentration not given with the values); E. coli YBA685 rctB-dependent plasmid, OD600 growth, 3 h; hits give low values; in the data active means z-score below about -2, passing the limit was not always enough
Numbers without * were called inactive; i = inactive; . = not tested or not shown.

SMILES	MbtI inh	Mtb MenB inh	Polio RdRp inh	AID504770
COc1ccc(NC(=S)N/N=C/c2ccc(N3CCOCC3)o2)cc1	-12.9	-89.1	115.0	0.8
CCC1CCCCN1C(=O)c1cc2ccccc2oc1=O (stereo not drawn)	.	-7.5	59.0*	-0.85
CCCCN(C)C(=O)C1CCC(CNS(=O)(=O)c2ccc3c(c2)CC(C)N3C(C)=O)CC1 (stereo not drawn)	.	.	15.0*	.
O=C1C=CC(=O)C(Nc2ccccc2)=C1	98.7*	.	100.0	-0.2
CC1CCCC(C)N1Cn1nc2sc3ccccc3n2c1=S (stereo not drawn)	97.6*	3.6	99.0	-0.45
O=C(Oc1nsnc1N1CCOCC1)c1ccccc1	.	-6.5	47.0*	-1.25
O=c1cc(-c2c(F)c(F)c(F)c(F)c2F)oc2c(F)c(F)c(F)c(F)c12	28.7	-30.6	90.0*	2.6
O=C1c2ccccc2C(=O)C2(O)OCCOC12O (stereo not drawn)	115.2	-4.4	90.0*	-0.5
CCn1cc(C(=O)O)c(=O)c2cc(F)c(N3CCN(C(=S)NC(=O)c4c(-c5ccccc5)noc4C)CC3)cc21	-42.1	-12.5	102.0	-0.7
COc1ccc(-c2cc(=O)oc3c4c(ccc23)OCN(Cc2ccco2)C4)cc1	1.8	19.6	103.0	1.35
COc1ccc(NC(=O)c2c(NC(=O)c3ccncc3)sc3c2CCC(C(C)(C)C)C3)cc1 (stereo not drawn)	.	.	102.0	.
S=c1[nH]nc(Cc2cccc3ccccc23)n1/N=C/c1ccco1	64.8*	-36.7	99.0	0.75
O=C(COC(=O)c1nc(Cl)ccc1Cl)c1ccc2[nH]c(=O)[nH]c2c1	-6.0	-8.4	38.0*	0.2
Fc1ccc(CN2CCc3ccccc3C2)cc1Br	-28.9	-26.7	99.0	-1.05
C=CCN1C(=O)/C(=C\c2ccc(OC(=O)c3ccco3)c(OC)c2)SC1=S	-9.3	-37.3	105.0	-0.6
COC(=O)c1ccccc1SN	-9.8	.	.	-0.6
COc1cc(CN2CCc3nc(N4CCN(c5ccccn5)CC4)ncc3C2)cc(OC)c1OC	.	.	102.0	.
Cc1ccc(/C=C/C2=CC(=C(C#N)C#N)CC(C)(C)C2)o1	14.9	-36.1	151.0	-0.5
O=C(Cc1ccccc1)Nc1sc2c(c1C(=O)Nc1ccccc1Cl)CCCC2	.	.	85.0*	.
O=c1[nH]c(=O)n(S(=O)(=O)c2ccc(F)cc2)cc1F	-34.4	-69.6	94.0	0.2
CCOc1ccc(C(=S)N(C)C)cc1	78.5*	-15.9	100.0	0.7
CCN(CCO)c1nc(NC2CCCCC2)c2cnn(C)c2n1	-22.2	-19.3	105.0	-2.1*
C/C(=N\NC(N)=S)c1ccc(Cl)cc1	60.9*	-53.9	.	1.2
CCSc1nc(C(=O)O)cc(=O)[nH]1	.	.	.	0.7
COc1ccc(C)cc1NC(=O)CN(C)Cc1nc2ccccc2c(=O)[nH]1	10.0	-37.8	89.0*	-0.15
SMILES	MbtI inh	Mtb MenB inh	Polio RdRp inh	AID504770
CN(C)c1nc(Nc2ccccc2)nc(N(C)C)n1	5.3	33.8	99.0	-0.5
O=C(COC(=O)c1ccc(Cl)s1)c1ccc2[nH]c(=O)[nH]c2c1	5.2	-12.4	79.0*	0.4
Oc1ccc(C(=S)N2CCCCCC2)cc1	83.8*	-24.0	97.0	0.35
CCOC(=O)/C(C#N)=C\C1=C(N2CCCC2)CC(C)(C)OC1	62.2*	i	101.0	0
C=CCNS(=O)(=O)/C=C/c1ccccc1	2.9	-18.9	105.0	0.85
CCn1c(SCC(=O)N2CCOCC2)nc2ccc(I)cc2c1=O	10.6	3.5	99.0	1.4
CCOC(=O)CC1=Nn2c(nnc2C2CCCCC2)SC1	2.7	-15.8	105.0	-0.45
CCOc1ccccc1NC(=O)c1c(NC(=O)C(C)Oc2cccc(Cl)c2)sc2c1CCCCC2 (stereo not drawn)	.	.	98.0	.
Oc1ccc(C(=S)N2CCN(c3cccc(Cl)c3)CC2)cc1	59.2*	-40.1	102.0	1.35
Nc1ccc(N2CCOCC2)c2nonc12	18.0	-139.9	85.0*	0
CNc1sc(C(=O)c2cccs2)c(N)c1-c1nc2ccccc2s1	97.0*	-42.6	110.0	1.65
S=C(N/N=C\c1ccn[nH]1)Nc1ccc(Cl)cc1	3.5	-74.4	102.0	0.25
N#Cc1ccc(CSc2nc3ccccc3c(=O)[nH]2)cc1	53.4*	-13.7	99.0	-0.1
O=S1(=O)CCC(NC(=S)SCc2ccccc2)C1 (stereo not drawn)	.	.	.	-3.75*
CC1Cc2cc(C(=O)Cn3nnc4ccccc4c3=O)ccc2N1S(C)(=O)=O (stereo not drawn)	12.6	-5.3	103.0	-0.6
COC(=O)CN(Cc1ccccc1)S(=O)(=O)c1ccc(F)cc1	-21.0	-14.4	101.0	-0.35
O=C(COc1cccc(OCC(=O)Nc2ccccn2)c1)Nc1ccccn1	.	7.3	105.0	1
CCOc1ccc(C2=NC3(CCN(C(C)C)CC3)NC(c3cc(Cl)ccc3O)C2)cc1 (stereo not drawn)	3.1	-15.9	106.0	1.35
CC(=O)NCCCc1[nH]n(-c2ccccc2)c(=O)c1NC(=O)c1ccccc1	20.9	9.7	87.0*	-0.1
O=C(/C=C/S(=O)(=O)c1ccc(Cl)cc1)c1ccc(F)cc1	98.3*	9.2	98.0	-1.95
Cc1cc(C(=O)OCC(=O)c2ccc3[nH]c(=O)[nH]c3c2)c2ccccc2n1	-3.1	-10.1	90.0*	-0.25
NC1=NC(=Nc2ccccc2)c2ccccc21	3.1	.	100.0	0
CN1C(=O)Oc2ccc(Cl)cc2C1O (stereo not drawn)	-3.3	-10.6	100.0	-0.65
CCOC(=O)c1c(C)[nH]c(C(=O)OCc2cccc(OC)c2)c1C	22.5	-16.1	98.0	0.65
O=c1sn(-c2ccc(F)c(Cl)c2)c(=O)n1C1Cc2ccccc2C1	83.2*	9.1	95.0	-3.3*
SMILES	MbtI inh	Mtb MenB inh	Polio RdRp inh	AID504770
O=C(Nc1sc2c(c1C(=O)Nc1cccc(Cl)c1)CCCC2)c1cccs1	.	.	77.0*	.
Nn1c(=S)[nH]nc(Cc2ccco2)c1=O	.	-43.6	73.0*	-0.95
CCOC(=O)N1CCN(Cn2c(=S)sc3ccccc32)CC1	89.2*	-36.8	107.0	-0.55
Cc1nc(Cc2nnc(SCc3cc(=O)oc4cc(C)c(C)cc34)o2)cs1	53.0	-29.9	-2.0*	-0.6
C#CC(=O)OCC(=O)Nc1ccc(C)c(C)c1	65.5*	-25.5	89.0*	0.4
COc1cc(/C=C2/C(=O)NN(c3ccc(Cl)cc3)C2=O)ccc1OC(=O)c1ccco1	98.8*	-42.0	101.0	-0.35
Fc1ccc(NC(=S)N2CCCCC2)cc1	-2.2	-7.4	100.0	-0.1
O=C(COc1ccc(Cl)cc1)Nc1sc2c(c1C(=O)Nc1cccc(Cl)c1)CCCC2	.	.	81.0*	.
CCC(N)CC12CC3CC(CC(C3)C1)C2 (stereo not drawn)	-7.9	-2.6	102.0	-0.2
CC(C)(C)NS(=O)(=O)c1ccc(S(=O)(=O)N2CCCC2)cc1	40.9	-9.1	104.0	-0.3
CC(C)(C)SCC(=O)O	-6.9	7.1	84.0*	0.15
Nc1nc(NCc2ccccc2OC(F)(F)F)n[nH]1	.	.	.	-0.75
Cc1c(Cl)cccc1N1C(=O)CC(Sc2nnnn2-c2ccccc2)C1=O (stereo not drawn)	97.8*	-34.0	104.0	0.5
NNC(=O)Cc1ccccc1	-5.0	-10.9	103.0	1.25
CN(C)S(=O)(=O)c1ccc(S(=O)(=O)N2CCN(C=O)CC2)cc1	1.6	30.5*	105.0	0.65
Cn1cnc(S(=O)(=O)N(Cc2ccccc2)Cc2ccccc2N2CCC(C(=O)O)CC2)c1	-11.8	3.7	86.0*	-0.4
CNC(=O)Cn1c(-c2cccs2)cc2ccccc21	90.3	-14.4	104.0	-0.55
Cc1cc2cc(CNC(=S)Nc3cccc(C)c3C)ccc2[nH]1	-11.3	-55.2	102.0	-0.1
